Screening results as filed in PubChem.
D1 antag = human D1 dopamine receptor antagonism; HEK293 TREx D1 cells, calcium flux, dopamine EC80; active compounds read low; P21728; 360,000 compounds, 3.2% hits; activity change, negative = inhibition, % at 10 µM; in the data active means activity change below about -30%
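Kinetic fluorescence of a calcium dye serves as the read-out. D1-expressing Hek293 Trex cells, induced overnight at 30 C, are exposed to compound for 180 s before an EC80 dopamine addition, then read 180 s further.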
TRPV1 ag = human TRPV1 agonism; TRPV1-expressing cells, Fluo-8 calcium influx, agonist mode; activation, % at 8.33 µM; Q8NER1; 320,000 compounds, 0.19% hits; in the data active means activation above about 80%; inconclusive means between about 30% and that limit
Target sequence (Q8NER1 whole entry, looked up): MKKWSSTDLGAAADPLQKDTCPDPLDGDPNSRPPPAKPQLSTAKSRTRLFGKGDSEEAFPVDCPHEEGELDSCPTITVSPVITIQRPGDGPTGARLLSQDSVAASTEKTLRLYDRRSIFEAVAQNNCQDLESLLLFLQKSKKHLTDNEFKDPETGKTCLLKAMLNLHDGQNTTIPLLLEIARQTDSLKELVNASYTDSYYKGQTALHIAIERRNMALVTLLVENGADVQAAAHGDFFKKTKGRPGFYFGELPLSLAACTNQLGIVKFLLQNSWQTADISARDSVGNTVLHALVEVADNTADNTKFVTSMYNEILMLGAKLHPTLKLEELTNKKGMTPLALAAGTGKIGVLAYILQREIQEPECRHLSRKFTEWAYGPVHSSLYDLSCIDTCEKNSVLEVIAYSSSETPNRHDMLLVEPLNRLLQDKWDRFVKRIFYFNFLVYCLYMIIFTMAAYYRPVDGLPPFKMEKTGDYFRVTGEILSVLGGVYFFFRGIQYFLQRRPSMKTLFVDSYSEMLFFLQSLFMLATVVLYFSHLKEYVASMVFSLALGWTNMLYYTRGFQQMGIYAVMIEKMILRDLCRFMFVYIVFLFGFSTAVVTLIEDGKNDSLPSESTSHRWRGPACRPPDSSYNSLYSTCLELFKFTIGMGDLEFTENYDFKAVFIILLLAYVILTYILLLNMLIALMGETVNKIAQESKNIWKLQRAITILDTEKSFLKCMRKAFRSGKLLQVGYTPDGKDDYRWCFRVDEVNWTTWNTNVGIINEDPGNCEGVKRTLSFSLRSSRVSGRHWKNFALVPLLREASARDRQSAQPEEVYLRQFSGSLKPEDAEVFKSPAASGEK
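Cells expressing TRPV1 were dye-loaded with Fluo-8 and read kinetically: 10 s baseline, 3 min after compound (agonist portion), then 2 min after EC20 capsaicin (allosteric enhancer portion). Calcium-bound dye fluorescence at 480/520 nm.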
D1 ag = activates the human D1 dopamine receptor | P21728 | HEK293 T-REx D1 cells, calcium flux, agonist mode | activation, % at 2 µM | 360,000 compounds, 1% hits | AID 504660; in the data active means activation above about 30%
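Inducible HEK293 T-REx D1 cells, force-coupled to calcium signalling, were plated at 4000 cells/well with tetracycline and held overnight at 30 C. After no-wash calcium dye loading, compound-evoked calcium rise over 180 s flagged agonists.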
D1 potentiator = potentiators of human D1 dopamine receptor | 360,000 compounds, 0.036% hits | P21728 | AID 504651 | potentiation, % at 10 µM | HEK293 TREx D1 cells, calcium flux, dopamine EC20 potentiation; in the data active means potentiation above about 30%
TRPV1 potentiator = human TRPV1 potentiation; 320,000 compounds, 0.02% hits; Q8NER1; TRPV1-expressing cells, Fluo-8 calcium influx, capsaicin EC20 potentiation; AID 540277; potentiation, % at 8.33 µM; in the data active means potentiation above about 80%; inconclusive means between about 30% and that limit
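TRPV1-expressing cells were cultured overnight at 35.5C and loaded with Fluo-8 calcium dye for 40 to 90 min at room temperature. After a 10 s baseline, compound was added and calcium influx was read kinetically for 3 min (ex 480/em 520 nm).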
Hits are given with their value; 0 = inactive; ? = inconclusive; - = no result given. An excerpt weighted towards active compounds, which were near 4.2% of everything screened.

SMILES	D1 antag	TRPV1 ag	D1 ag	D1 potentiator	TRPV1 potentiator
COc1ccc(NCc2cc3cc4c(cc3n(CC(=O)Nc3ccc(C)cc3)c2=O)OCO4)cc1	0	-	57.4	0	-
Cc1cccc(-n2ncc3c(Nc4ccc(F)cc4)ncnc32)c1	-49	?	0	0	0
COC(=O)c1ccc(CN2CCC(CO)(Cc3ccccc3Cl)CC2)cc1	0	0	0	0	0
COc1cc(/C=N/NC(=O)CCc2ccccc2)ccc1O	0	0	0	0	0
OC(CNc1ccccc1)COc1ccc(OCC(O)CNc2ccccc2)cc1 (stereo unspecified)	-40	0	0	0	0
C/C(=N/NC(=O)c1cc(-c2ccc(Br)s2)[nH]n1)c1ccco1	-46	0	0	0	0
COc1cc(CCC(O)CC(=O)CCc2ccccc2)ccc1O (stereo unspecified)	0	84.2	0	0	0
COc1cc(CCC(=O)OCC(=O)Nc2ccc(F)cc2F)cc(OC)c1OC	-48.3	0	0	0	0
COc1cccc(NC(=O)C2CCCN(S(=O)(=O)c3cccc4cccnc34)C2)c1 (stereo unspecified)	-35	0	0	0	0
CCCN(Cc1ccccc1)C(=S)Nc1cccc(C(F)(F)F)c1	-32	0	0	0	0
Cc1[nH]c2ccc(C(=O)NCCc3ccccc3Cl)cc2c1C	0	-	0	0	-
CCCCc1ccc(NC(=O)OC)cc1	0	0	82	0	0
COc1ccc(C(=O)NCCS(=O)(=O)NCc2ccc(F)cc2)cc1	-31.4	0	0	0	0
O=C(c1cnn(-c2ccccc2)c1)c1ccc2ccccc2c1O	-31.9	0	0	0	0
Cc1c(C)c2c(OCC(=O)NCc3ccncc3)cc3c(c2oc1=O)CCC(C)(C)O3	0	80	0	0	0
COc1ccc(-n2cc(C(=O)NCc3ccc(Cl)cc3)c3ccccc3c2=O)cc1	0	-	0	0	-
CN(CC(=O)Nc1cccc(C(F)(F)F)c1)S(=O)(=O)c1ccc2[nH]c3c(c2c1)CCCC3	0	-	0	0	-
Cc1cc(C(=O)N/N=C/C(Cl)=C/c2ccccc2)c(C)o1	-32.6	0	0	0	0
O=C(/C=C/c1ccc([N+](=O)[O-])cc1)c1cccs1	0	0	0	0	0
COc1cccc(C(=O)N(Cc2sccc2C)C2CCS(=O)(=O)C2)c1 (stereo unspecified)	0	-	0	0	-
O=C(Cc1ccccc1)Nc1ccc(NC(=O)c2cccs2)cc1	-30	0	0	0	0
COc1cccc(Nc2c3c(nc4nncn24)CCC3)c1	0	-	0	0	-
COc1ccccc1N1CCN(C(=O)/C=C/c2cccs2)CC1	0	0	0	0	0
Cc1cc(C)c(/C=C(\C#N)C(N)=S)c(C)c1	0	?	0	0	0
Cc1ccc2oc(=O)c3cnn(CC(=O)NCCN(C)C)c3c2c1	0	0	0	0	0
SMILES	D1 antag	TRPV1 ag	D1 ag	D1 potentiator	TRPV1 potentiator
C/C(N)=C(/C#N)C(=O)COC(=O)c1ccc(C#N)cc1	-44	0	0	0	0
CCOc1ccc(-n2ccnc2SCC(=O)Nc2cccc3ccccc23)cc1	0	-	0	0	-
COC(=O)C(C)Oc1ccc(Cc2ncc(C(F)(F)F)cc2Cl)cc1 (stereo unspecified)	-36.8	0	0	0	0
Cc1ccc2c(CNCCc3ccccc3)c(C(=O)O)n(Cc3ccccc3C)c2c1	0	-	0	0	-
Cc1cc(C(=O)NN=C2CCCC2)c2ccccc2n1	0	0	0	0	0
O=C1C(=O)N(c2ccccc2)C(c2ccccc2[N+](=O)[O-])/C1=C(\O)c1ccccc1 (stereo unspecified)	0	0	0	0	0
N#CC1=C(N)N(c2ccccc2)C(c2cccc([N+](=O)[O-])c2)C1(C#N)C#N (stereo unspecified)	-30	0	0	0	0
Cc1noc2ncnc(NCc3cccc(Cl)c3)c12	-35	-	0	0	-
Cc1oc(-c2cccc(Cl)c2)nc1CSc1nc2ncccc2[nH]1	0	-	0	0	-
CCOc1ccc(OCC(O)CNC2CCN(Cc3ccccc3)CC2)cc1 (stereo unspecified)	0	0	0	0	0
Cc1cc(C)n(-c2nnc(Nc3ccc(C)c(Cl)c3)c3ccccc23)n1	-40	-	0	0	-
O=C(Nc1nc(-c2ccc(-c3ccccc3)cc2)cs1)c1cc([N+](=O)[O-])ccc1N1CCOCC1	-36	0	0	0	0
CC(=O)c1cc(F)c(N2CCN(C(=O)c3ccco3)CC2)cc1C	-32	0	0	0	0
Cc1cccc(Cn2nnc3c(=O)[nH]c(C4CCCN(C(=O)c5ccccc5Cl)C4)nc32)c1 (stereo unspecified)	0	-	0	0	-
O=C(CCn1cncn1)N1CCCC(N2CCN(c3cccc(C(F)(F)F)c3)CC2)C1 (stereo unspecified)	-44	0	0	0	0
O=C(CSc1nnnn1-c1cccc2c1CCCC2)N1CCCC1	0	0	38	0	0
Cc1c(CC(=O)NCc2ccccc2)c(=O)oc2c(C)c(O)ccc12	0	-	0	0	-
COC(=O)CCC(C)N1CCC(Oc2ccc(C(=O)N3CCCC3)cc2)CC1 (stereo unspecified)	-30	0	0	0	0
CSc1nc2sc3c(c2c(=O)n1C)CCC3	-35	0	0	0	0
COc1ccc(CCN2C(=O)c3[nH]nc(-c4ccccc4O)c3C2c2ccccc2)cc1 (stereo unspecified)	0	-	0	0	-
Cc1ccc(C(=O)C(C)Oc2cccc(NC(=O)c3ccco3)c2)cc1 (stereo unspecified)	0	?	42	0	0
CCCCCOc1c(Cl)cc(C(=O)N(Cc2ccc(C)o2)C2CCS(=O)(=O)C2)cc1Cl (stereo unspecified)	0	-	30	0	-
CCOC(=O)c1c(C)c(-c2ccccc2)n(CC(=O)NCCc2cccc(C)c2)c1C	0	-	0	0	-
COc1cc(NC(=O)c2cccc([N+](=O)[O-])c2C)ccc1NC(=O)c1ccco1	-36	0	0	0	0
COc1ccc(NC(=O)C2CCN(S(=O)(=O)c3c(C)noc3/C=C/c3cccs3)CC2)cc1Cl	0	0	0	0	0
SMILES	D1 antag	TRPV1 ag	D1 ag	D1 potentiator	TRPV1 potentiator
CCc1cccc(CC)c1NC(=O)CO/N=C(\N)CC(=O)NC1CCCCC1	0	0	0	0	0
Cc1nc2sccn2c(=O)c1CCN1CCC(=C(c2ccc(F)cc2)c2ccc(F)cc2)CC1	0	0	0	0	0
COc1ccccc1C1C(C#N)=C(N)Oc2c1oc(CO)cc2=O (stereo unspecified)	0	0	0	0	0
CCOc1ccc(-n2nc(CO)c(C(=O)NCc3cccs3)n2)cc1	0	-	0	0	-
CCOc1ccccc1NC(=O)c1ccc2c(Cl)c3c(nc2c1)CCC3	0	-	0	0	-
CCCCOC(=O)c1ccc(O)cc1	0	0	0	0	0
O=C(c1nc(-c2ccc(Cl)cc2)n2c1CCCCC2)N1CCN(c2ccccc2F)CC1	0	-	0	0	-
CCOc1ccc(OCC)c(NC(=O)c2ccc(-c3ccccc3)s2)c1	-85	-	0	0	-
